# Shown are actives, neighbours in structure and some others; about 19% of the full set was active somewhere.
# MCF10A rerep: DNA re-replication induction in MCF 10a cells | MCF 10A DNA re-replication, Hoechst nuclear intensity, 48 h | Potency, µM (highest dose often 46.1 µM), without a hit: top-dose activity, positive = re-replication, usual class: activators | 350,000 tested, 2.9% active | AID 624296; further: potency means the concentration at half of the fitted maximal effect; % of control where 0% means no effect; nearly all actives have a fitted effect of over 50% in size
# Chronic BCR inh: chronic active BCR signaling inhibition. ABC-DLBCL IkBa-CBG/CBR reporter, luminescence ratio, 4 h. Potency, µM (series often up to 46.1 µM), inactives show at the top dose activity change, negative = inhibition, usual class: inhibitors. 340,000 tested, 0.05% active. AID 493014; active means well fitted inhibition curve with a large enough effect in the signal ratio, with a control signal flat, not every such curve was filed as active; inconclusive means small, poorly fitted or top-dose-only effect, or effect the other way, or a change in a side signal; the % refers to the signal ratio;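 further: potency means the concentration at half of the fitted maximal effect; plate controls were basal doxycycline-induced cells for no effect and cells given 10 µM MG132 for full effect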
#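 TMD8 ABC-DLBCL cells carrying doxycycline-inducible green luciferase fused to IkappaBalpha plus unfused red luciferase were exposed to compounds (up to 46 uM) for 4 hrs at 37C. Activity came from the overlap-corrected green/red luminescence ratio.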
# TDP1 cell noCPT: qHTS for Inhibitors of human tyrosyl-DNA phosphodiesterase 1 (TDP1): qHTS in cells in absence of CPT. DT40 Tdp1-/- hTDP1 cells, no CPT, ATP luminescence, 48 h. Potency, µM (highest dose often 46.2 µM), inactives show top-dose activity change, negative = growth inhibition, most hits filed as inhibitors. 420,000 tested, 15% active; further: potency means the concentration at half of the fitted maximal effect; on the % scale 0 is the no-effect control and ±100 the full control effect; nearly all actives have a fitted effect of over 55% in size
#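 Compound effects on proliferation are scored in DT40 Tdp1-/-;hTDP1 cells in the absence of CPT. ATP levels (CellTiter-Glo luminescence) are recorded after a ≥48 hr, 37 °C incubation.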
# DT40 TDP1 CPT: DT40-hTDP1 cell growth loss with CPT. chicken DT40 Tdp1-/-;hTDP1 cells + 20 nM CPT, ATP luminescence, 48 h. Potency, µM (highest dose often 46.2 µM), for the others: at the highest dose activity change, negative = growth inhibition, hits mostly inhibitors. 420,000 tested, 12% active. AID 686979; further: potency means the concentration at half of the fitted maximal effect; on the % scale 0 is the no-effect control and ±100 the full control effect; nearly all actives have a fitted effect of over 55% in size
#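 Chicken DT40 Tdp1-/- cells stably complemented with human TDP1 were seeded at 400 cells/well in medium containing 20 nM camptothecin, exposed to pin-transferred compounds, and grown at 37 °C for at least 48 hr. Viability was read as ATP luminescence.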
# SW480 rereplic: DNA re-replication induction in SW480 cells; SW480 DNA re-replication, Hoechst DNA content imaging, 48 h; Potency, µM (highest dose often 46.1 µM), for the others: at the top dose re-replication activation, actives largely listed as activators; 340,000 tested, 1.8% active; AID 624297; further: potency means the concentration at half of the fitted maximal effect; % of control where 0% means no effect; nearly all actives have a fitted effect of over 55% in size
#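 SW480 cells exposed to compounds for 48 hr at 37 C, 5% CO2, then Hoechst-stained 40 min. Nuclear DNA content imaged by fluorescence scanning (405 nm excitation, 500-530 nm emission); re-replication scored as increased high-intensity nuclei.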
# IL1B secr inh: inhibitors of inflammasome signaling (IL-1 beta secretion) | 360,000 tested, 4.7% active | THP-1 LPS/ATP IL-1B secretion, AlphaLISA, 16 h; stronger effect = lower value | activity change, % at 57.5 µM | AID 743279; in the data active means activity change below about -50%; inconclusive means mostly about -30% to -49%; further: on the % scale 0 is the no-effect control and ±100 the full control effect
#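 THP-1 cells pretreated 1 hr with compounds (up to 57.5 uM final), then stimulated with LPS (250 ng/mL final) plus ATP (1.25 mM final); secreted IL-1B measured by AlphaLISA after 16 hr, decreased signal indicating inhibition.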
# An asterisk follows results filed as active; ? = inconclusive; nt = not tested or not shown; ! = not active in a repeat; [ ] = another dose, or the depositor's remark. Unless noted, the call rests on the fitted dose curve; in most records, active means well fitted curve in the direction sought with a large enough effect; inconclusive means small, poorly fitted or top-dose-only effect, or another doubt; inactive means no such curve, though single readings can be large; an effect the other way counts as inactive or inconclusive.
SMILES,MCF10A rerep,Chronic BCR inh,TDP1 cell noCPT,DT40 TDP1 CPT,SW480 rereplic,IL1B secr inh
OCc1nc2ccccc2n1Cc1c(F)cccc1Cl,-11%,-6%,15µM*!,?,-25%,31
COc1ccc(CCN2C(=O)c3[nH]nc(-c4ccccc4O)c3C2c2cccc(Cl)c2)cc1 (centres undefined),?,?,21µM*,23µM*,4%[9.22 µM],-26
CCCCNC(=O)C1(C)CCCCN1C(=O)c1ccc(C#N)cc1 (centres undefined),nt,nt,-14%,3%,nt,4
CCCCN(C)C(=O)c1ccc2c(c1)NC(=O)C(CC(C)C)N2 (centres undefined),nt,20%,-17%,-4%,nt,nt
COc1cc(N/C(N)=N/c2nc(C)cc(C)n2)c(OC)cc1Cl,-5%,2%,18µM*,15µM*,-2%,?
COCCN(CC(=O)Nc1cc(Cl)ccc1-n1cncn1)Cc1nc2ccccc2c(=O)[nH]1,9%,-5%,-1%,-20%,-16%,0
Nc1ccccc1-c1ccc([N+](=O)[O-])cc1,23µM*,nt,-22%,2%,?,-1
COc1cc2c(cc1NC(=O)c1cc(-c3cccnc3)nc3ccc(C)cc13)oc1ccccc12,?,2%,?,11µM*,21%,?
CCCn1c2ccccc2c2cnn(CC(=O)NCCCN3C(C)CCCC3C)c(=O)c21 (centres undefined),?,-1%,?,?,?,-9
CCSc1ncc(Cl)c(C(=O)N(Cc2ccc(N(C)C)cc2)Cc2ccco2)n1,nt,nt,21µM*,?,nt,nt
O=C(CSc1nc2ccccc2nc1Cc1ccc(Cl)cc1)N1CCN(c2ccccc2)CC1,nt,nt,?,-9%,nt,nt
O=C1c2ccccc2-c2c1c1ccccc1c(=O)n2-c1ccccc1,?,nt,12µM*,12µM*,1%,-11
Cc1c(C)n(CCCN(C)C)c2ncnc(NC3CCCCC3)c12,?,0%,?,?,?,-53*
COc1cccc(/C=N/NC(=O)C(=O)Nc2ccccc2OC(F)(F)C(F)F)c1,?,1%,-14%,-9%,-2%,-12
CC(NC(=O)C1CCN(c2nnc(-n3cccc3)s2)CC1)C12CC3CC(CC(C3)C1)C2 (centres undefined),0%,-2%,15µM*,16µM*,-2%,-15
COc1cccc(N2CCN(C(=O)C3CCC(CNS(=O)(=O)c4ccc(Br)s4)CC3)CC2)c1 (centres undefined),nt,nt,6.5µM*,7.3µM*,nt,nt
O=S(=O)(c1ccccc1)N1CN(c2ccc(F)cc2F)c2nc3ccccc3nc21,?,12%,26µM*,?,?,-7
COc1ccccc1C(=O)C1CCCN(Cc2cccc3nccnc23)C1 (centres undefined),0%,-13%,-27%,-23%,-11%[1.84 µM],31
CCCOc1ccc(-c2nc(C#N)c(N3CCC(C(N)=O)CC3)o2)cc1,?,0%,-3%,-5%,-1%,?
O=C(Nc1ccc2nc(SCC(=O)N3CCCC3)sc2c1)c1ccc(F)cc1,nt,nt,-19%,-4%,nt,nt
N#CCCN(C(=O)CN1CCN(S(=O)(=O)c2ccc3c(c2)OCCO3)CC1)c1ccc(F)cc1,0%,0%,-27%,-26%,0%,1
CCS(=O)(=O)N1CCc2cc(C(=O)NCCc3ccc(OC)c(OC)c3)ccc21,nt,nt,-13%,-6%,nt,nt
Cc1ccc(NC(=O)C2CCN(S(=O)(=O)c3c(C)nn(C)c3C)CC2)c(Cl)c1,8%,8%,-15%,-15%,1%,0
O=C(NC(=S)NC1C2CC3CC(C2)CC1C3)c1ccccc1 (centres undefined),?,2%,?,?,21%,68
NC(=O)c1cc(S(=O)(=O)N2CCc3ccccc3C2)cs1,10%,-13%,?,?,25%,16

# Bioassay records: PubChem, National Center for Advancing Translational Sciences (NCATS)
